Screening data as filed in PubChem BioAssay.
ALDH1A1 block = blocks purified human ALDH1A1 activity. P00352. Purified ALDH1A1, NADH fluorescence, propionaldehyde substrate. Potency, µM (series often up to 75.3 µM), for the others: at the highest dose activity, negative = inhibition, hits mostly inhibitors. 220,000 tested, 7.3% active. AID 1030; active = well fitted inhibition curve with a large enough effect, not every such curve was filed as active; inconclusive = small, poorly fitted or top-dose-only effect, or another doubt; inactive = no such curve, though single readings can be large or run the other way;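 also: plate controls were no enzyme wells and a reference inhibitor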
HPGD inh = blocks human HPGD enzyme activity. P15428. purified HPGD, NADH fluorescence kinetic, PGE2 substrate. Potency, µM, for inactives: at the top dose activity change, negative = inhibition, actives largely listed as inhibitors. 150,000 tested, 4.3% active; active = well fitted inhibition curve with a large enough effect, not every such curve was filed as active; inconclusive = small, poorly fitted or top-dose-only effect, or another doubt; inactive = no such curve, though single readings can be large or run the other way; also: % is scaled to controls: 0 for no effect and ±100 for the full control effect
Target sequence (P15428 whole entry, looked up): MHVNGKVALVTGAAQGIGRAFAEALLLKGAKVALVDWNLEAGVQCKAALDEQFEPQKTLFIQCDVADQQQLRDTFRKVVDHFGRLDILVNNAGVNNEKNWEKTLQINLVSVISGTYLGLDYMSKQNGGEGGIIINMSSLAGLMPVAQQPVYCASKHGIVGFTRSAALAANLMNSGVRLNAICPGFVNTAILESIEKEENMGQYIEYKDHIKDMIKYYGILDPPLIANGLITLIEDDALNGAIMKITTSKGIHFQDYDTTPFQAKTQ
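NADH formation kinetics: reaction with 30 uM PGE2 and 1 mM NAD+ (final), 20 nM enzyme, Tris-HCl pH 8 with Tween 20, after 15 min compound preincubation at room temperature. Fluorescence change, last versus first of five reads.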
HTT cytoprotect = protects HTT-Q103 PC12 cells, measured by ATP; PC12 HTT-Q103 induced, cytoprotection, ATP luminescence, 40 h; Potency, µM (highest dose often 56.4 µM), for inactives: cytoprotection (ATP increase), usual class: activators; 230,000 tested, 0.14% active; AID 1471; also: % of control where 0% means no effect; nearly all actives have a fitted effect of over 45% in size
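Stable PC12 Q103-GFP cells in serum-supplemented, phenol red-free DMEM; induction by tebufenozide at 100 nM final; compound dose series; cell viability quantified luminescently from ATP.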
HTT aggregate = reduces HttQ103-GFP aggregates in PC12 cells. PC12 HttQ103-GFP aggregates, Acumen cytometry, 40 h. Potency, µM (titrated, usually from 46.1 µM), inactives show at the top dose activity change, negative = inhibition, hits mostly inhibitors. 220,000 tested, 1.1% active; also: % is scaled to controls: 0 for no effect and ±100 for the full control effect; nearly all actives have a fitted effect of over 60% in size
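Compounds (qHTS titration) were added to PC12 cells expressing an ecdysone-driven HTT exon 1 Q103–GFP fusion after induction with 100 nM tebufenozide. Aggregate formation was measured as GFP objects in cell lysates.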
Lamin A splicing = modulators of lamin A splicing. Potency, µM (titrated, usually from 46.1 µM), inactives show at the top dose ratio change, negative = inhibition, hits mostly inhibitors. AID 1487. 200,000 tested, 0.01% active. HeLa LMNA splicing GFP/RFP minigene ratio, 48 h; active = well fitted inhibition curve with a large enough effect in the signal ratio, with a control signal flat, not every such curve was filed as active; inconclusive = small, poorly fitted or top-dose-only effect, or effect the other way, or a change in a side signal; the % refers to the signal ratio; also: % is scaled to controls: 0 for no effect and ±100 for the full control effect
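S3 HeLa cells stably expressing lamin A-EGFP splicing minigene plus DsRed2, 600 cells/well, 48 h compound exposure at 37C. Laser-scanning cytometry; analysed as GFP (500-530 nm)/RFP (575-640 nm) total intensity ratio; 0.5% DMSO vehicle.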
* = called active by the depositor; ? = inconclusive; / = no result shown; [ ] = dose if it differs, or a comment. Hits are enriched below; roughly 8.8% of the tested compounds scored in any of these assays. Unless noted, calls follow the shape of the dose curve; as a rule, active = well fitted curve in the direction sought with a large enough effect; inconclusive = small, poorly fitted or top-dose-only effect, or another doubt; inactive = no such curve, though single readings can be large; an effect the other way counts as inactive or inconclusive. Potency is read from the fitted curve at half-maximal effect.

SMILES | ALDH1A1 block | HPGD inh | HTT cytoprotect | HTT aggregate | Lamin A splicing
O=c1cc(CN2CCN(C/C=C/c3ccccc3)CC2)c2cc(O)ccc2o1 | 32µM* | -15% | -19% | -1% | ?
Fc1ccccc1NC(=S)NCCc1ccccc1 | -1% | -16% | -4% | -29% | 9%
Cc1ccc(/C=N/c2sc3c(c2C#N)CCC3)o1 | 10µM* | 16µM* | 13% | 8% | 6%
Cc1cccc(Nc2nc3c(s2)CCCC3)c1 | 20µM* | -13% | -35%[10 µM] | -7% | ?
CC(C)NC(=S)NC(=O)c1ccc(Cl)cc1Cl | ? | -12% | 1%[10 µM] | -14% | -19%
COC(=O)CSc1nc2c(c(=O)n(C)c(=O)n2C)n1CCC(C)C | 13µM* | 14µM* | -2%[10 µM] | 0% | -8%
COC(=O)c1c(NC(=O)Cc2cccs2)sc2c1CCC(C)C2 (configuration not stated) | 14µM* | 13µM* | -12%[10 µM] | -31% | -9%
CCCSc1nnc(Sc2nnnn2-c2ccccc2)s1 | 11µM* | -28% | -58%[10 µM] | 22µM* | ?
COc1ccc(-c2cc(C(C)=O)c(C)n2CCC(=O)Nc2ccc(C)cc2Cl)cc1 | / | / | / | / | 13%[46 µM]
N/C(=N\O)c1cn([C@@H]2O[C@@H](CO)[C@H](O)[C@@H]2O)c2ncnc(NO)c12 | -9%[13.5 µM] | -7% | -85%[10 µM] | / | /
CCCc1[nH]nc2c1C(c1ccncc1)C(C#N)=C(N)O2 (configuration not stated) | 14µM* | -23% | -19% | -8% | 12%
CCOC(=O)CNC(=O)CSc1nnc(NC(=O)c2ccc(C)cc2)s1 | ? | / | -175% | -4% | 1%[9.22 µM]
COc1ccc(CCCc2nnc(SCC(=O)Nc3ccc(C)cc3)o2)cc1C | / | / | / | / | 1%[46 µM]
CC1CCCC(C)N1C(=O)Cc1ccccc1 (configuration not stated) | ? | 20µM* | -1% | 2% | 0%
CC(C)=CC(=O)NCCc1ccccc1 | ? | 20µM* | -34% | -6% | 4%
COc1cc(/C=C2\SC(N)=NC2=O)ccc1OCC(=O)Nc1ccc(C)cc1 | 7% | 4.5µM* | -4%[10 µM] | 19% | ?
Clc1ccc(Cn2ncc3c(NCc4ccco4)ncnc32)c(Cl)c1 | ? | 28µM* | 10%[0.074 µM] | ? | -28%
Cc1ccccc1NC(=O)c1sc2nc(-c3cc4ccccc4oc3=O)[nH]c(=O)c2c1C | / | / | / | / | 36%[46 µM]
Cc1cc(C)nc(N/N=C2/CCCC/C2=C\c2ccccc2)n1 | -21% | / | -55%[10 µM] | 4.5µM* | ?
COc1ccc(N=C2NC(=O)/C(=C\c3ccco3)S2)cc1 | ? | / | -28% | -10% | 0%[46 µM]
CCC(CC)C(=O)Nc1cccc(/C(C)=N/NC(=O)c2ccccc2Cl)c1 | 13µM* | -22% | -28% | 16% | 6%
CCc1ccc(NC2CC(=O)N(c3ccc(OC)cc3OC)C2=O)cc1 (configuration not stated) | -16% | -10% | -12% | -20% | -8%
Cc1nn(-c2ccc3nncn3n2)c(C)c1CCC(=O)Nc1ccc(OC(F)(F)F)cc1 | / | / | / | / | 2%[46 µM]
O=C(c1ccc(Cl)cc1)c1c[nH]c(C(=O)NNc2ccccc2)c1 | 20µM* | / | -12% | ? | ?
O=C(Nc1ccc(O)c(C(=O)O)c1)Oc1ccccc1 | ? | / | 15%[10 µM] | -11%[9.22 µM] | -5%[46 µM]
SMILES | ALDH1A1 block | HPGD inh | HTT cytoprotect | HTT aggregate | Lamin A splicing
CCOC(=O)C1=C(CC)Nc2ccccc2N/C1=N\S(=O)(=O)c1cc(Br)ccc1Br | -8% | / | -29% | 18µM* | /
Cc1onc(-c2ccccc2)c1C(=O)Nc1sc2c(c1C#N)CCC2 | ? | ? | -47%[10 µM] | ? | ?
Cc1cc(C)cc(Cn2ncc(Cl)c(Cl)c2=O)c1 | 28µM* | -8% | / | ? | ?
[O-]/C(=C(\C(=S)Nc1cccc2ccccc12)[n+]1ccccc1)c1ccc(OC(F)F)cc1 | 19µM* | / | -12%[10 µM] | 0% | 3%[46 µM]
O=C(NNS(=O)(=O)c1ccc(Cl)cc1)c1cnn(-c2ccccc2)c1-n1cccc1 | 2µM* | -9% | -7% | 3% | 9%
CSc1nsc(/C=C/Nc2ccc(F)cc2F)c1C#N | 8.9µM* | / | -22% | 1% | ?
O=C(NCCc1ccc(Cl)cc1)C1CCN(C(=O)c2sccc2-n2cccc2)CC1 | 0.5µM* | 0% | 23% | 4%[9.22 µM] | -22%
CCOC(=O)c1c(NC(=O)/C=C/C(=O)O)sc(C)c1-c1ccc(F)cc1 | 14µM* | / | -24%[10 µM] | 28%[9.22 µM] | /
COC(=O)c1sccc1S(=O)(=O)N(CC(=O)NCc1ccc(F)cc1)c1ccccc1 | / | / | / | / | -15%[46 µM]
Cc1cc(C)nc(-n2nc(C)cc2Nc2ccccc2)n1 | ? | -6% | -27%[0.074 µM] | ? | ?
COc1ccc(O)c(C(=O)c2cnn(-c3ccccn3)c2)c1 | -3% | / | -11% | -15% | -27%[46 µM]
COc1ccc(-c2cnnc(N/N=C/c3ccc(O)cc3)n2)cc1 | 16% | / | / | ? | /
NS(=O)(=O)c1ccc(CCNc2ncnc3sccc23)cc1 | 8% | -15% | -2% | ? | ?
O=C(NC1CCS(=O)(=O)C1)c1cccc(S(=O)(=O)N2CCCCC2)c1 (configuration not stated) | 3% | 0% | -9% | 1% | -3%
COC(=O)N/N=C/c1sc(N2CCCCC2)nc1-c1cccs1 | 25µM* | / | / | ? | /
CCOc1cc(CNc2ccc(CNc3ncn[nH]3)cc2)ccc1OCc1ccccc1 | -11% | -9% | 14%[10 µM] | 11% | ?
CCOC(=O)c1sc2nc3c(cc2c1N)COC(C)(CC)C3 (configuration not stated) | ? | ? | ? | -1% | -17%
C[N+](C)(C)CCN[N@@+]1(C)CCCc2ccccc21 | -12%[13.5 µM] | ? | -11%[10 µM] | / | /
CCn1c(CNc2ccc(C(=O)O)cc2)nc2ccccc21 | -9% | -6% | -17% | -10% | 11%
O=C(NNC(=O)c1ccc(NC(=O)c2ccccc2)cc1)c1ccccc1 | 6% | / | -11% | 17% | 9%[46 µM]
